Screening results (PubChem)
MazF activator = activators of E. coli MazEF toxin-antitoxin RNase; FAM/BHQ RNA-DNA oligo cleavage fluorescence, 5 h; P0AE70; AID 504720; activation, % at 20 µM; 0.32% of 350,000 active; in the data active = activation above about 50%
Target sequence (P0AE70 whole entry, looked up): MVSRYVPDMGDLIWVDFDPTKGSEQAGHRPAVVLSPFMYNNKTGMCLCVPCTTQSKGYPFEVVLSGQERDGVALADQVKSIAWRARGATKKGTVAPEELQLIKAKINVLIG
Yp Topo-I inh = blocks Yersinia pestis topoisomerase I activity | Y. pestis Topo-I cleavage product accumulation, plate reader | activity, % at 10 µM | 0.064% of 360,000 active; in the data active = activity above about 50%, passing the limit was not always enough
TcdB inh = blocks C. difficile toxin B glycohydrolase activity. AID 652162. inhibition, % at 9.99 µM. TcdB glycohydrolase enzymatic assay, plate reader. P18177. 0.24% of 350,000 active; in the data active = inhibition above about 10%
VHR inh abs = DUSP3 (human) phosphatase inhibition. 0.52% of 290,000 active. recombinant VHR phosphatase, pNPP absorbance. AID 1654. P51452. inhibition, % at 13.3 µM; in the data active = inhibition above about 50%
Target sequence (P51452 whole entry, looked up): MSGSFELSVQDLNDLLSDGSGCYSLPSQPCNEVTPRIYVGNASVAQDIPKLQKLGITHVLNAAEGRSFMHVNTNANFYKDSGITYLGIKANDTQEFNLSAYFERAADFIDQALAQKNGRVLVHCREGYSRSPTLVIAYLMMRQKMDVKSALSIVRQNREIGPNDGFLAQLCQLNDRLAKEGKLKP
FadD28 binding = M. tuberculosis FadD28 bisubstrate binding inhibition; inhibition, % at 12.5 µM; 0.22% of 360,000 active; FadD28 bisubstrate probe binding, fluorescence polarization; in the data active = inhibition above about 8.5%, passing the limit was not always enough
BioA inh = BioA (M. tuberculosis) enzyme inhibition; 0.096% of 360,000 active; AID 602481; inhibition, % at 9.99 µM; purified M. tuberculosis BioA enzyme, plate reader; in the data active = inhibition above about 40%
* hit, by the source's call; nt = no result shown. An excerpt weighted towards active compounds, which were near 1% of everything screened.

SMILES	MazF activator	Yp Topo-I inh	TcdB inh	VHR inh abs	FadD28 binding	BioA inh
C[C@@H]1CN([C@@H](C)CO)C(=O)c2cccc(NS(=O)(=O)c3ccc(Cl)cc3)c2O[C@H]1CN(C)CC1CC1	nt	nt	-1	nt	nt	-2
C[C@H](CO)N1C[C@H](C)[C@@H](CN(C)S(=O)(=O)c2cn(C)cn2)Oc2cc(C3=CCCCC3)ccc2S1(=O)=O	nt	nt	0	nt	nt	2
Cc1ccc2nc(C(Cl)(Cl)Cl)nc(N/N=C/c3ccc([N+](=O)[O-])cc3)c2c1	55*	-1	-1	nt	-4	0
O=C(N/N=C/c1cccc([N+](=O)[O-])c1O)c1cccs1	-3	-6	-1	56*	0	nt
COc1ccc(CNC(=O)C[C@@H]2C=C[C@@H](NC(=O)CN(C)C)[C@@H](CO)O2)cc1	nt	nt	0	nt	nt	0
N#Cc1c(N)n[nH]c1-c1cc2c([nH]1)CCCC2	4	-1	nt	18	1	-2
CCCNC(=O)[C@@H]1[C@@H](CO)[C@@H]2Cn3c(cccc3=O)[C@H]1N2Cc1ccccc1	nt	nt	-1	nt	nt	-1
COc1cc2c(C#N)c(N3CCCCC3)nc(N)c2c(N)n1	56*	-5	nt	-27	0	-2
C[N+](C)(C)CCCCCC[N+](C)(C)C	-2	3	1	nt	-5	-1
O=C(C1=C[C@@H](c2ccc3c(c2)Cc2ccccc2-3)C[C@@H](OCCCCO)O1)N1CCCCC1	nt	nt	1	nt	nt	1
COc1cccc(S(=O)(=O)N2CC3(CN[C@@H](CO)c4[nH]c5cc(OC)ccc5c43)C2)c1	nt	nt	1	nt	nt	nt
CC[n+]1c(C)sc2c3ccsc3ccc21	-1	-2	0	51*	-2	nt
Oc1ccc(Cl)cc1C1=Nc2ccccc2N=C(c2ccco2)C1	113*	0	-1	-4	-1	-5
CN(C)C1C(=O)C(C(N)=O)=C(O)C2(O)C(=O)C3=C(O)c4c(O)cccc4C(C)(O)C3CC12 (stereo not given)	-8	-8	nt	6	0	-5
Fc1ccc(-[n+]2nc(Nc3ccccc3)sc2-c2c3ccccc3cc3ccccc23)cc1	15	-25	6	-2	-9	-1
O=C(C[C@H]1CC[C@@H](NC(=O)Nc2ccccc2)[C@H](CO)O1)NCc1cccc(F)c1	nt	nt	0	nt	nt	1
Cc1cc(NC(=S)N(Cc2ccc(Cl)cc2)Cc2ccc(C(=O)O)cc2)ccc1Cl	7	-11	1	-2	2	9
CCc1cccc(NC(=O)COC(=O)/C=C/c2cccs2)c1	3	17	0	nt	20*	21
C/C(=N/Nc1ccc(C(=O)O)cc1)c1ccc2c(c1)Nc1ccccc1S2	-3	-14	3	nt	20*	nt
CC(CN1c2ccccc2Sc2ccccc21)N(C)C (stereo not given)	6	-9	1	-22	-1	0
CC(=O)c1ccc(N/C=C\C(=O)c2ccc(C)cc2)cc1	-7	8	0	6	-4	nt
CCCCNS(=O)(=O)c1ccc2nc(SCC(=O)c3ccc(C#N)cc3)[nH]c2c1	7	0	nt	57*	-3	0
C[C@@H]1CN([C@@H](C)CO)C(=O)Cc2cc(NC(=O)C3CC3)ccc2O[C@H]1CN(C)S(=O)(=O)c1cccs1	nt	nt	0	nt	nt	2
COc1ccc(C(=O)N(C)Cc2ccc(C)o2)cc1OC1CCN(C(C)C)CC1	-5	-1	0	49	1	-2
Cn1cccc1/C=C1\CCC/C(=C\c2cccn2C)C1=O	863*	2	nt	2	-1	nt
COc1ccccc1NS(=O)(=O)c1cc(NC(=O)c2sccc2C)ccc1N1CCCC1	-1	-6	nt	53*	0	nt
C[C@@H]1CCCCO[C@@H](CN(C)Cc2ccc(C(=O)O)cc2)[C@H](C)CN([C@@H](C)CO)C(=O)c2cc(NS(=O)(=O)c3cn(C)cn3)ccc2O1	nt	nt	nt	nt	nt	-1
CCCC(=O)Nc1ccc2c(c1)OC[C@@H](C)N(CC1CCCC1)C[C@@H](C)[C@@H](OC)CN(C)C2=O	nt	nt	0	nt	nt	0
COc1cccc(C2C(C(C)=O)=C(C)Nc3ncnn32)c1 (stereo not given)	8	1	0	21	-1	-2
C=CCOc1ccc(/C=C/C(=O)OCC(=O)NCCCc2ccccc2)cc1	2	53*	1	nt	-2	-1
